# PMC7862700, “An all-to-all approach to the identification of sequence-specific readers for epigenetic DNA modifications on cytosine”
# Columns and labels:
# Experiment in all cases: DAPPL (digital affinity profiling via proximity ligation, sequencing); 10 mM Tris-HCl pH 7.5, 50 mM NaCl, 1 mM DTT, 4% glycerol, room temperature, 30 min; GST-TFs on glutathione beads, 16-mer random dsDNA library, 0.1% formaldehyde crosslink after washing; high values mean tight binding
# FEV = molecular target: T1, FEV (Homo sapiens, UniProt Q99581 1-238); details: protein: recombinant; tags: N-terminal GST; dsDNA, one strand shown
# T1 sequence: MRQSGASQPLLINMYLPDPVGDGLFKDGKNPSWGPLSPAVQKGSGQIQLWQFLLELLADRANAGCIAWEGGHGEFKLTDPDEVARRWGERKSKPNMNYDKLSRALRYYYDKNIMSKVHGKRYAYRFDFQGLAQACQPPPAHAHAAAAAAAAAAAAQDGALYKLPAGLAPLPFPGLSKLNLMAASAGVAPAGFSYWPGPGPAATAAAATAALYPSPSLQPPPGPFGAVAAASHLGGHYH
# In short: (§1)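 Each value of binding signal is a hexamer's read frequency for a factor divided by the same hexamer's frequency in the tag-only sample. Barcoded, bead-captured GST fusions of human transcription factors made in yeast were pooled with that sample and incubated with 200 nmole of a random double-stranded 16-mer DNA library in Tris/NaCl/DTT/glycerol buffer at room temperature for 30 min. Washing, 0.1% formaldehyde crosslinking, proximity ligation, PCR and Illumina NextSeq500 sequencing followed.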
# ETV5 = ETV5 (Homo sapiens, UniProt P41161 1-510); details: protein: recombinant; tags: N-terminal GST; dsDNA, one strand shown
# Chain of ETV5 (P41161 whole entry): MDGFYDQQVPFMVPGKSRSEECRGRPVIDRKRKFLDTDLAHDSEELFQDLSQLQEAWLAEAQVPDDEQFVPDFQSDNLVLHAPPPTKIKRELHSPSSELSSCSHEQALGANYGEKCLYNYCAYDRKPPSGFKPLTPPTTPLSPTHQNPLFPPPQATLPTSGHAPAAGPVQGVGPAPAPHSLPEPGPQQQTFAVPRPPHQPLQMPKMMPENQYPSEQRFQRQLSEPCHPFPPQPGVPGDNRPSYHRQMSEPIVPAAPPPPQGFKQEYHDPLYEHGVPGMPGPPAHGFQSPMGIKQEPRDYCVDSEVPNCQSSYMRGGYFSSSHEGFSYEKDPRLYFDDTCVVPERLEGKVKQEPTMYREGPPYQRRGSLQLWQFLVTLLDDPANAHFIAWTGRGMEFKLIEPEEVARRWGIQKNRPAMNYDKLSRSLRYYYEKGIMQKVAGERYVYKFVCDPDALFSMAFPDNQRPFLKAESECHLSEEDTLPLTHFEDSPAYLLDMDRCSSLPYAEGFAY
# In short: as §1
# HSF1 = HSF1 (Homo sapiens, UniProt Q00613 1-529); details: protein: recombinant; tags: N-terminal GST; chain copies: 3; dsDNA, one strand shown
# Chain of HSF1 (Q00613 whole entry): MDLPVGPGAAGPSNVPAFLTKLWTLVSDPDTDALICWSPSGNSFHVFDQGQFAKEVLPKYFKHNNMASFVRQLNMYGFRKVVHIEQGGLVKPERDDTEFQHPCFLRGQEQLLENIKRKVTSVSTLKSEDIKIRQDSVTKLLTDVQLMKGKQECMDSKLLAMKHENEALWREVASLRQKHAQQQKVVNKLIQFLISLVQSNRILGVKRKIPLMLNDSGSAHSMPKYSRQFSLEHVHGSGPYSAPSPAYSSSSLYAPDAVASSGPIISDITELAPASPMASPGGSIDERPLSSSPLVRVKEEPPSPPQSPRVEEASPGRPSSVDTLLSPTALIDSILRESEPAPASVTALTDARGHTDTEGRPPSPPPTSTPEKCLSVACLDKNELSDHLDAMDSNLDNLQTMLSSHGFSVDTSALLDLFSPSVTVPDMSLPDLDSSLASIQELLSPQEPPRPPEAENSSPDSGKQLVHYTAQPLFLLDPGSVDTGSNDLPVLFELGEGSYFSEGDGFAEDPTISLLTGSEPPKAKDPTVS
# In short: as §1
# SPIC = molecular target: T2, SPIC (Homo sapiens, UniProt Q8N5J4 1-248); details: protein: recombinant; tags: N-terminal GST; dsDNA, one strand shown
# T2 sequence: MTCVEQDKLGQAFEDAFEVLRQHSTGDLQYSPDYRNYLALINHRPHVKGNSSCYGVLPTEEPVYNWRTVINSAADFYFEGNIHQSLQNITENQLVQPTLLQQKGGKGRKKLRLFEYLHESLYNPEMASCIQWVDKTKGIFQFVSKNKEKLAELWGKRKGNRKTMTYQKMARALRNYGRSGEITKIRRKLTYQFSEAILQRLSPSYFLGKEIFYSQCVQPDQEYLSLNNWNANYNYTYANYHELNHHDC
# In short: as §1
# ELF4 = ELF4 (Homo sapiens, UniProt Q99607 1-663); details: protein: recombinant; tags: N-terminal GST; dsDNA, one strand shown
# Chain of ELF4 (Q99607 whole entry): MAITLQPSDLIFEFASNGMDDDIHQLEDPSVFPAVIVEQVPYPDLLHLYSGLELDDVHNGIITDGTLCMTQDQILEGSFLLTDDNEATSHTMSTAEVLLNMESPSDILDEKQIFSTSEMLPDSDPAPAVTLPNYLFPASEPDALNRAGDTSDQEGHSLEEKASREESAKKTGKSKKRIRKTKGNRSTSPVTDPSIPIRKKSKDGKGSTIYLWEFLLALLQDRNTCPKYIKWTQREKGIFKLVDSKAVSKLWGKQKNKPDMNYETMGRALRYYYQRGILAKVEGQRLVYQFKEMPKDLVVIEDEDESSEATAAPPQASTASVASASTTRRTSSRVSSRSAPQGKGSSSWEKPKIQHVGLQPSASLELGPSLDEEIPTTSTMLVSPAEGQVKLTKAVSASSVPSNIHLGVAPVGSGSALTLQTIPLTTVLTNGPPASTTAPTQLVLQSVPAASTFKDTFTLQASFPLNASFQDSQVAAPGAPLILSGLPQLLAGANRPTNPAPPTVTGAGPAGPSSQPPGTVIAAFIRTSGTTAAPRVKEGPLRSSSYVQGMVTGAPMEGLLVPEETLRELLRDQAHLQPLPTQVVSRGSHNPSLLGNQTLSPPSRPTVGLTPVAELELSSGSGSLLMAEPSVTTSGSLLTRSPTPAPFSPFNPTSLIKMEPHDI
# In short: as §1
# ELK4 = molecular target: T3, ELK4 (Homo sapiens, UniProt P28324-2 1-405); details: protein: recombinant; tags: N-terminal GST; dsDNA, one strand shown
# T3 sequence: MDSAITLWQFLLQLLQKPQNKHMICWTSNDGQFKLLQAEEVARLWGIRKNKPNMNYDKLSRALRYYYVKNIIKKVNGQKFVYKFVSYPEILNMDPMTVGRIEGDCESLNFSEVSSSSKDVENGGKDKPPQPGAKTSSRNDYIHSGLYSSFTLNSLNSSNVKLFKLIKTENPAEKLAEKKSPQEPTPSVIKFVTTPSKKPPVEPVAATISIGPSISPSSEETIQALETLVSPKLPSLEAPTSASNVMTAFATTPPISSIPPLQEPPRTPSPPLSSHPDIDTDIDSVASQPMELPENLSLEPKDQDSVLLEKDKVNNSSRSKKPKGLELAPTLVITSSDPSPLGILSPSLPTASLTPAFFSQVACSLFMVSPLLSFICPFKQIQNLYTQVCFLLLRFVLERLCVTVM
# In short: as §1
# ETV2 = molecular target: T4, ETV2 (Homo sapiens, UniProt O00321 1-342); details: protein: recombinant; tags: N-terminal GST; dsDNA, one strand shown
# T4 sequence: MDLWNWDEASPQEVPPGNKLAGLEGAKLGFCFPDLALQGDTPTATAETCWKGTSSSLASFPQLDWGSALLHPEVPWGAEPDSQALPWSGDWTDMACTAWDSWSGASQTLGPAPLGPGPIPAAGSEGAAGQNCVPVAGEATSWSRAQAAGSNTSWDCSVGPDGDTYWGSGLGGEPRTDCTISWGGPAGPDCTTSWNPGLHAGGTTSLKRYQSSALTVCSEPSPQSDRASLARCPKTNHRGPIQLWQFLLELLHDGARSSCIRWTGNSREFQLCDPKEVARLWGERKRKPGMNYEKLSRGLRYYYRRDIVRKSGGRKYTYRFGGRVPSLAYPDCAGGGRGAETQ
# In short: as §1
# ELF3 = molecular target: T5, ELF3 (Homo sapiens, UniProt P78545 1-371); details: protein: recombinant; tags: N-terminal GST; dsDNA, one strand shown
# T5 sequence: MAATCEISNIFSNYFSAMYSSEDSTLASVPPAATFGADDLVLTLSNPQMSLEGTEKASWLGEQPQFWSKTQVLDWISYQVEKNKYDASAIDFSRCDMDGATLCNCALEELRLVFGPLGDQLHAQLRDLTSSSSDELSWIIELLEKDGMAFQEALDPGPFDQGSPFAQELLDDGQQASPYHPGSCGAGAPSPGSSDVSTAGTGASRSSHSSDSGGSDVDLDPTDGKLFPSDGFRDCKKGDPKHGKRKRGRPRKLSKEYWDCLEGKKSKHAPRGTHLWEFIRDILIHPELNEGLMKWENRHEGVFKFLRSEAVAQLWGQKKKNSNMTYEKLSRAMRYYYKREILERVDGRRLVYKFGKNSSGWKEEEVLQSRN
# In short: as §1
# CRX = CRX (Homo sapiens, UniProt O43186 1-299); details: protein: recombinant; tags: N-terminal GST; dsDNA, one strand shown
# Chain of CRX (O43186 whole entry): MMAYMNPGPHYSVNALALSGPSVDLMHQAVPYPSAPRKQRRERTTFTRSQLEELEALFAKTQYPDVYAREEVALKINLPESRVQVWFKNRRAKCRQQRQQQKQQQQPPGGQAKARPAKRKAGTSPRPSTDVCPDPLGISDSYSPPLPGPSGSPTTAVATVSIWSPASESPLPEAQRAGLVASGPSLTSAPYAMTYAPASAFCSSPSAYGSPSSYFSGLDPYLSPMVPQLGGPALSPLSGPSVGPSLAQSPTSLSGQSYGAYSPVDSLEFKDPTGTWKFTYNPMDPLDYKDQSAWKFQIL
# In short: as §1
# ETV1 = ETV1 (Homo sapiens, UniProt P50549 1-477); details: protein: recombinant; tags: N-terminal GST; dsDNA, one strand shown
# Chain of ETV1 (P50549 whole entry): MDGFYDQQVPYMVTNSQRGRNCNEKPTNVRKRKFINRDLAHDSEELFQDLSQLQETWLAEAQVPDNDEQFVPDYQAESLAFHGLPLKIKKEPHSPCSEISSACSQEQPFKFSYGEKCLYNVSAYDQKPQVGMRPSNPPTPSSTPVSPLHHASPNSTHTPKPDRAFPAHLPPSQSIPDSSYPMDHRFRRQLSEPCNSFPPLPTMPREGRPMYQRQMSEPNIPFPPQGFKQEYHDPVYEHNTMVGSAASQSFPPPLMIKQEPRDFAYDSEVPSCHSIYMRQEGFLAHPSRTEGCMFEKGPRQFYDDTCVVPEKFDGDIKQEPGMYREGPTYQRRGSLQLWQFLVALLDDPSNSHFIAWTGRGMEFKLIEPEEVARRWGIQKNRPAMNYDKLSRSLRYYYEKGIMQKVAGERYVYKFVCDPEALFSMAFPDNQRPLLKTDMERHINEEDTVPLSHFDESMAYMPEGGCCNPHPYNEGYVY
# In short: as §1
# ERF = molecular target: T6, ERF (Homo sapiens, UniProt P50548 1-548); details: protein: recombinant; tags: N-terminal GST; dsDNA, one strand shown
# T6 sequence: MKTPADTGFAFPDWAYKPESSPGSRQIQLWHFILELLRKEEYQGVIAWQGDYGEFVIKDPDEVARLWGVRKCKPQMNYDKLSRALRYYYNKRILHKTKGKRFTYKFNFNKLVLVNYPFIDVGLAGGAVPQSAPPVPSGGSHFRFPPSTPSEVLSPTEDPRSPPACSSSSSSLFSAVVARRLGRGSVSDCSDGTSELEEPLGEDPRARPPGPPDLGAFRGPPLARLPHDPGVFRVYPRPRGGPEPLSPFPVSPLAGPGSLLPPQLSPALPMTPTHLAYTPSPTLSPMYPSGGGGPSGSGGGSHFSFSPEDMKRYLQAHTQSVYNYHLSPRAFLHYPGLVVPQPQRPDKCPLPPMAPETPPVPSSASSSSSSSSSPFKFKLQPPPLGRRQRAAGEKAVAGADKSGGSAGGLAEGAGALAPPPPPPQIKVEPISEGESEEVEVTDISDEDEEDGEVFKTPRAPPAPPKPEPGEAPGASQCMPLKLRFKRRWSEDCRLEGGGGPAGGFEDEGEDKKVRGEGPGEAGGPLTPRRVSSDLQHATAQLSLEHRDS
# In short: as §1
# ETV3L = molecular target: T7, ETV3L (Homo sapiens, UniProt Q6ZN32 1-361); details: protein: recombinant; tags: N-terminal GST; dsDNA, one strand shown
# T7 sequence: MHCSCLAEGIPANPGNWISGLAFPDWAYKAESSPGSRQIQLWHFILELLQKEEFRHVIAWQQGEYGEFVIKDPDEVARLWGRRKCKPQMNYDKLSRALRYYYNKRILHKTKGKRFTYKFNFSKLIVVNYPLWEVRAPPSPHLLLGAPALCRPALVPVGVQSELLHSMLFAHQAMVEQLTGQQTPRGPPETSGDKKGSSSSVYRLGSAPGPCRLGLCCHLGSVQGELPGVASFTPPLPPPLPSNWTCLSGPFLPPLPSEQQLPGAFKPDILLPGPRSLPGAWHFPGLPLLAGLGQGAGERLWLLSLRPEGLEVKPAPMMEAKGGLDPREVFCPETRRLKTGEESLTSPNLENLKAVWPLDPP
# In short: as §1
# ETS2 = molecular target: T8, ETS2 (Homo sapiens, UniProt P15036 1-469); details: protein: recombinant; tags: N-terminal GST; dsDNA, one strand shown
# T8 sequence: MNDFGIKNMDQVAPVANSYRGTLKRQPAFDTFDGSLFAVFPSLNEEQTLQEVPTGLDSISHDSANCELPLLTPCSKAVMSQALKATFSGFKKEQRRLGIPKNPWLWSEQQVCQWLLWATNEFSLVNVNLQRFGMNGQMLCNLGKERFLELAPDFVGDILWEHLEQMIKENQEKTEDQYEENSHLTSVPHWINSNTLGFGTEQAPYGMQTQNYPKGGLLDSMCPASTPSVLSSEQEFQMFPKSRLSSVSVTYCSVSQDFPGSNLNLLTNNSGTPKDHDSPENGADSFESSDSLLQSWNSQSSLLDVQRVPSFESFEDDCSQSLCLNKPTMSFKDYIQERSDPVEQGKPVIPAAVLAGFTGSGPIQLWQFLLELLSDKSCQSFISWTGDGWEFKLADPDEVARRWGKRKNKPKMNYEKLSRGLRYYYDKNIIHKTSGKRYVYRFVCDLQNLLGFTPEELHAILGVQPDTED
# In short: as §1
# SPDEF = molecular target: T9, SPDEF (Homo sapiens, UniProt O95238 1-335); details: protein: recombinant; tags: N-terminal GST; dsDNA, one strand shown
# T9 sequence: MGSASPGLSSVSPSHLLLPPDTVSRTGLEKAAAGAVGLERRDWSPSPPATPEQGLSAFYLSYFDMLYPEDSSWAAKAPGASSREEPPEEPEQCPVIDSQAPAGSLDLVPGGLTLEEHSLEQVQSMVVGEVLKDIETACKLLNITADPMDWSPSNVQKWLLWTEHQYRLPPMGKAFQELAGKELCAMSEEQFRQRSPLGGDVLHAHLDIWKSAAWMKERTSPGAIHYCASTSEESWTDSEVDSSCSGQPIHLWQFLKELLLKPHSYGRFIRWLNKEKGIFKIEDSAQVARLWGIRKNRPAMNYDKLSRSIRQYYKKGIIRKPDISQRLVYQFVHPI
# In short: as §1
# ETV7 = molecular target: T10, ETV7 (Homo sapiens, UniProt Q9Y603 1-341); details: protein: recombinant; tags: N-terminal GST; dsDNA, one strand shown
# T10 sequence: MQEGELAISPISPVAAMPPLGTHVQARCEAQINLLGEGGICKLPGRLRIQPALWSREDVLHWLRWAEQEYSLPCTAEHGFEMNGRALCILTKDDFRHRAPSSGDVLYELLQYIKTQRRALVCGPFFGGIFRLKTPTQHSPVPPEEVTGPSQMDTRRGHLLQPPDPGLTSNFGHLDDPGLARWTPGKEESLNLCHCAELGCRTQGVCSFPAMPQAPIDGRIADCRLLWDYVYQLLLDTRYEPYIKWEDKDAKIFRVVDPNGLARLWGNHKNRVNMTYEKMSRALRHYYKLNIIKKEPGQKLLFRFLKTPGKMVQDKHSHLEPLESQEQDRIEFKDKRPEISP
# In short: as §1
# ELF5 = molecular target: T11, ELF5 (Homo sapiens, UniProt Q9UKW6-2 1-255); details: protein: recombinant; tags: N-terminal GST; dsDNA, one strand shown
# T11 sequence: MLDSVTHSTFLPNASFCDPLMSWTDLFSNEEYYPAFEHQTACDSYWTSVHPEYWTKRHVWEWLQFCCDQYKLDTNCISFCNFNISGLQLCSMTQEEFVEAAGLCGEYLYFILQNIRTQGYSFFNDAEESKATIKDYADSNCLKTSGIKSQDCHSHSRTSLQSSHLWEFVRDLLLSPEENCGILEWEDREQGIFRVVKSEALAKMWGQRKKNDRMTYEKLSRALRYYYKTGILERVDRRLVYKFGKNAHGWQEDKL
# In short: as §1
# ETV3 = molecular target: T12, ETV3 (Homo sapiens, UniProt P41162-2 1-143); details: protein: recombinant; tags: N-terminal GST; dsDNA, one strand shown
# T12 sequence: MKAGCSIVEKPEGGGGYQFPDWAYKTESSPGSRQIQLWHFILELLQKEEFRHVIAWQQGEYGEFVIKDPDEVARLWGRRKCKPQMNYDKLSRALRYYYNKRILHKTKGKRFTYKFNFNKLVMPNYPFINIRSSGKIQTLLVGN
# In short: as §1
# ETV6 = ETV6 (Homo sapiens, UniProt P41212 1-452); details: protein: recombinant; tags: N-terminal GST; dsDNA, one strand shown
# Chain of ETV6 (P41212 whole entry): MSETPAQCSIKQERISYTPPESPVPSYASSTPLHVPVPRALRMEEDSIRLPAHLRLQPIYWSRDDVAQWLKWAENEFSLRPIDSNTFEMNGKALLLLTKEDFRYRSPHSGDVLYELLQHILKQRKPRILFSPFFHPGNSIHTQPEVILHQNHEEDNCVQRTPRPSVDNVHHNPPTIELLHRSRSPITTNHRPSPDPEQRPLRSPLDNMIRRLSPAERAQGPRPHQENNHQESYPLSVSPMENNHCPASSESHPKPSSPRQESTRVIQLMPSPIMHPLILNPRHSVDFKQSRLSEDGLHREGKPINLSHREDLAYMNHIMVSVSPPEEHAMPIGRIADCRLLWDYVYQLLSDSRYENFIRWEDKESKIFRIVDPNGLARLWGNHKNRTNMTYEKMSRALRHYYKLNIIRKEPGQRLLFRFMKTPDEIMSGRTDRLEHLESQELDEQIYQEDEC
# In short: as §1
sequence,measurement,setting,value
TTCTCC,binding signal,FEV,"1.63 fold enrichment (6-mer frequency, TF over GST control)"
same,binding signal,ETV5,"1.49 fold enrichment (6-mer frequency, TF over GST control)"
same,binding signal,HSF1,"1.98 fold enrichment (6-mer frequency, TF over GST control)"
same,binding signal,SPIC,"1.37 fold enrichment (6-mer frequency, TF over GST control)"
same,binding signal,ELF4,"1.51 fold enrichment (6-mer frequency, TF over GST control)"
same,binding signal,ELK4,"1.63 fold enrichment (6-mer frequency, TF over GST control)"
same,binding signal,ETV2,"1.39 fold enrichment (6-mer frequency, TF over GST control)"
same,binding signal,ELF3,"1.4 fold enrichment (6-mer frequency, TF over GST control)"
same,binding signal,CRX,"1.51 fold enrichment (6-mer frequency, TF over GST control)"
same,binding signal,ETV1,"1.45 fold enrichment (6-mer frequency, TF over GST control)"
same,binding signal,ERF,"1.53 fold enrichment (6-mer frequency, TF over GST control)"
same,binding signal,ETV3L,"1.58 fold enrichment (6-mer frequency, TF over GST control)"
same,binding signal,ETS2,"1.53 fold enrichment (6-mer frequency, TF over GST control)"
same,binding signal,SPDEF,"1.52 fold enrichment (6-mer frequency, TF over GST control)"
same,binding signal,ETV7,"1.46 fold enrichment (6-mer frequency, TF over GST control)"
same,binding signal,ELF5,"1.51 fold enrichment (6-mer frequency, TF over GST control)"
same,binding signal,ETV3,"1.5 fold enrichment (6-mer frequency, TF over GST control)"
same,binding signal,ETV6,"1.48 fold enrichment (6-mer frequency, TF over GST control)"
